Laboratory results as given in PubChem BioAssay (Tox21).
Values without a mark were called inactive. The call rests on the fitted dose curve; in most records, active means well fitted curve in the direction sought with a large enough effect in the repeat runs; inconclusive means weak or mixed curves; inactive means flat fitted curve, though single readings scatter. Positions of bridges follow the written chain, without caps; N, C: chain ends. Non-standard residues stand in square brackets, D forms with d. Residues, ends and D or L forms follow the SMILES beside them. ξ: configuration not given here. *: point of attachment. d(aThr) = C[C@@H](O)[C@@H](N)C(=O)O; ξThr(3R) = C[C@@H](O)C(N)C(=O)O; X3 = CC[C@@H](C)CCCCC(=O)*; dDab = NCC[C@@H](N)C(=O)O

test: qHTS assay to test for compound auto fluorescence at 590 nm (red) in HepG2 cells (AID 720674); conditions: HepG2 autofluorescence, red 540/590 nm, 1 h; series mostly up to 46 µM; fluorescence, relative to Rose Bengal: at the top concentration
Summary of the method: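 Seeding: 2,000 HepG2 cells/well, MEM/10% FBS, overnight 37 C. Dosing: compound vs DMSO. Incubation: 1 hr, 37 C, 5% CO2. Read: fluorescence 540 ex/590 em, Rose Bengal sodium as red reference.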
On the % scale 0 is the no-effect control and ±100 the full control effect.

SMILES | fluorescence, relative to Rose Bengal
CSc1nc2cc(Oc3cccc(Cl)c3Cl)c(Cl)cc2[nH]1 | -0.0033%
Cc1ccc(S(=O)(=O)NC(=O)N[C@@H](C)Cc2ccccc2)cc1 | 0.149%
CC[C@@H](C)CCCCC(=O)N[C@H](CCN)C(=O)N[C@@H](C(=O)N[C@H](CCN)C(=O)N[C@@H]1CCNC(=O)C([C@@H](C)O)NC(=O)[C@@H](CCN)NC(=O)[C@@H](CCN)NC(=O)[C@@H](CC(C)C)NC(=O)[C@@H](Cc2ccccc2)NC(=O)[C@@H](CCN)NC1=O)[C@@H](C)O (stereo partly drawn) (X3-[dDab][d(aThr)][dDab][dDab][dDab][dF][dL][dDab][dDab][ξThr(3R)]; lactam 4-C) | -0.159%
COC(=O)C1=C(C)NC(C)=C(C(=O)O[C@H]2CCN(Cc3ccccc3)C2)[C@H]1c1cccc([N+](=O)[O-])c1 | 0.189%
CCCCCCCCCCCCCCCCOCCOCCOCCOCCOCCOCCOCCOCCOCCOCCOCCOCCOCCOCCOCCOCCOCCOCCOCCOCCO | 0.0981%
CCC(=O)O[C@@H]1CC(=O)O[C@H](C)C/C=C/C=C/[C@H](O)[C@H](C)C[C@H](CC=O)[C@H](O[C@@H]2O[C@H](C)[C@@H](O[C@H]3C[C@@](C)(O)[C@@H](OC(=O)CC)[C@H](C)O3)[C@H](N(C)C)[C@H]2O)[C@H]1OC | 0.31% [at 18.6 µM]
O=C(Nc1ccc(/C=C/c2ccc(NC(=O)c3cc(S(=O)(=O)O)c4cccnc4c3O)cc2S(=O)(=O)O)c(S(=O)(=O)O)c1)c1cc(S(=O)(=O)O)c2cccnc2c1O | 0.147%
C[C@]12C=CC(=O)N[C@@H]1CC[C@@H]1[C@@H]2CC[C@]2(C)[C@@H](C(=O)Nc3cc(C(F)(F)F)ccc3C(F)(F)F)CC[C@@H]12 | 0.0188%
